In PubChem BioAssay AID1662 (Broad Institute, 2009):
Out of some 300,000 compounds screened, about 4,000 (1.3%) were called active. The sample holds actives, similar compounds and a random draw of the others, so the mix is not that of the screen.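 The calls were made as follows: active = mean replicate score, as percent of positive control median, at least 50; inconclusive = mean below 50 but one replicate at or above 50; inactive = mean and every replicate below 50.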

Experiment: S. pyogenes SKKanGAS growth inhibitors in kanamycin, primary screen, streptokinase expression inhibitor project, SKKanGAS strain, BacTiter-Glo luminescence (AID 1662);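 also: strain carries kanamycin resistance gene driven by streptokinase promoter and grows in 40 µg/ml kanamycin; loss of luminescence reflects streptokinase promoter inhibition or plain growth inhibition; 0% = median of DMSO wells and 100% = positive control at its reference dose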
Conditions: 6 h, at 7.5 µM, active compounds read high

| Structure (SMILES) | inhibition |
| --- | --- |
| FC(F)(F)c1cccc(-c2cc3ccccc3nc2N2CCCC2)c1 | 51.7% (active) |
| Cc1noc(C)c1C(=O)N(CC(=O)NC1CCCC1)Cc1ccccc1F | 2.6% (inactive) |
| CC(=O)Nc1ccc(NC(=S)NC(=O)c2ccc([N+](=O)[O-])c(C)c2)cc1 | -0.0689% (inactive) |
| Nc1nonc1-n1nnc(C(=O)N/N=C/c2cc(Br)ccc2O)c1CSC1=NCCS1 | 107% (active) |
| O=C(CN(CC1CCCO1)C(=O)CNS(=O)(=O)c1ccc(Cl)cc1)NCc1ccccc1 (centres undefined) | -3.12% (inactive) |
| COc1cccc(/C=N/Nc2ncc(C(F)(F)F)cc2Cl)c1O | 95.9% (active) |
| CC(C)N1CCC(=NNc2ccc([N+](=O)[O-])cc2S(=O)(=O)N2CCOCC2)CC1 | 17.1% (inactive) |
| CC(C)C(=O)Nc1nnc(SCC(=O)N2C(C)CCCC2C)s1 (centres undefined) | -1.25% (inactive) |
| Cc1ccc(S(=O)(=O)c2c(COC(=O)c3cccc(Cl)c3)c(-c3ccccc3)nn2C)cc1 | -28.6% (inactive) |
| CN(Cc1ccccc1)C(=O)c1ccc(NC2=NC3CS(=O)(=O)CC3S2)cc1 (centres undefined) | -1.29% (inactive) |
| COc1cc2ccccc2cc1C(=O)Nc1nc(C)c(C(C)=O)s1 | -5.23% (inactive) |
| O=C(c1ccc(OC2CCN(C(=O)c3cccnc3)CC2)cc1)N1CCCCCC1 | -5.73% (inactive) |
| CC(=O)Nc1ccc(NS(=O)(=O)c2ccc3c(c2)NC(=O)CC(=O)N3)cc1 | -2.61% (inactive) |
| O=C(c1ccc(Cl)cc1)c1cnc(Nc2ccccc2)s1 | 3.38% (inactive) |
| CCCc1cc(=O)[nH]c2nnc(SCC(=O)Nc3nnc(SCC)s3)n12 | 15.3% (inactive) |
| O=C(O)CC(Cn1cnnn1)c1ccccc1 (centres undefined) | -1.95% (inactive) |
| COc1cc(C)c(S(=O)(=O)N2CCOCC2)c(C)c1C | 0.811% (inactive) |
| O=C(O)CCC(=O)Nc1ccc(OCC2CCCO2)cc1 (centres undefined) | 1.88% (inactive) |
| CC1(C)CC2CC(C)(CN2c2ncnc3ccc(Br)cc23)C1 (centres undefined) | 18.3% (inactive) |
| COC(=O)c1ccc(COc2ccc(/C=C/C(=O)c3ccc(OC)c(CSCC(=O)O)c3)cc2OC)cc1 | -12.5% (inactive) |
| CCOc1cc(/C=C(\C#N)c2nc(-c3cccs3)c(NC(C)=O)s2)ccc1O | 109% (active) |
| CCOC(=O)C1(CCOc2ccccc2)CCN(Cc2cc(OC)cc(OC)c2)CC1 | -5.86% (inactive) |
| CCC(CC)c1nnc(NC(=O)C2CCN(C(=O)c3ccco3)CC2)s1 | -3.32% (inactive) |
| O=C(CCc1nnc2ccc(NCc3ccco3)nn12)Nc1cc(F)ccc1F | -0.213% (inactive) |
